The source of these data is PubChem BioAssay AID1233 (SRMLSC, 2008).

The assay concerns the target HMG-CoA reductase [Enterococcus faecalis] (UniProt Q9FD70). The assay can be described thus: inhibitors of E. faecalis class II HMGR, confirmation, biochemical, Enterococcus faecalis (AID 1233).

SMILES strings stand for the structures. Results with a measured potency or affinity are listed apart. The source made the active and inactive calls.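 The calls were made as follows: active = a dose-response curve fit returns a half-maximal inhibitory concentration, extrapolated values included; inactive = the fit returns no such concentration.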

In the case of `CCOc1ccc(CN2CCN(Cc3cc4ccccc4[nH]3)CC2CCO)cc1` (stereo not given), the call was inactive.

For `COc1ccccc1/C=C/C(=O)OCC(=O)Nc1c(F)cccc1F`, the call was inactive.

In the case of `CCN(CC)C(=S)NC(=O)c1cccnc1`, the outcome was inactive.

For `CCOC(=O)c1c(-c2ccccc2)csc1NC(=S)N(CC)CC`, the compound was called inactive.

For the compound `O=c1[nH]ncc2c3ccccc3n(Cc3cccc(Cl)c3)c12`, the call was inactive.

For `CCN(C(=O)Cn1cc(C(F)(F)F)ccc1=O)c1c(N)n(Cc2ccccc2)c(=O)[nH]c1=O`, the outcome was inactive.

For the compound `COC(=O)c1ccccc1NC(=O)NCc1ccco1`, the outcome was inactive.

For the compound `Cc1ccc(S(=O)(=O)N2CCCCC2)cc1C(=O)N1CCN(c2ccccn2)CC1`, the compound was classed as inactive.

Turning to `CS(=O)(=O)N1CCc2cc(S(=O)(=O)N3CCCCC3)ccc21`, the outcome was inactive.

With `Cc1nc(NC(=O)COC(=O)CCS(=O)(=O)c2ccccc2Cl)c(Cl)cc1Cl`, the call was inactive.

In the case of `COCCN(C(=O)CNC(=O)c1cccs1)C(C(=O)NC1CCCCC1)c1ccco1` (stereo not given), the result was inactive.

Turning to `Cc1nnc(SCc2c(Cl)cccc2Cl)n(N)c1=O`, the result was inactive.

For `O=[N+]([O-])c1ccc(N2CCCCC2)c(-c2nn[nH]n2)c1`, the compound was called inactive.

For `COc1ccc(C[C@H]2COC(=O)[C@@H]2Cc2ccc(OC3OC(CO)C(O)C(O)C3O)c(OC)c2)cc1OC` (stereo not given in full), the outcome was inactive.

Turning to `COc1cc(OC)c(OC)cc1/C=N/NC(=S)NCCN1CCOCC1`, the compound was called inactive.

With `O=C(CCCN1C(=O)/C(=C\c2cccs2)SC1=S)Nc1ccccn1`, the call was inactive.

As to `Cc1ccc(C(=O)O)cc1S(=O)(=O)N1CCC(C(=O)O)CC1`, the result was inactive.

Regarding `O=C(CSCc1ccc(Cl)cc1)NCC1CCCO1` (stereo not given), the outcome was inactive.

Consider `CC(=O)c1ccc(N2CCN(C(=O)Cc3n[nH]c(=O)c4ccccc34)CC2)cc1`, for which the compound was called inactive.

Take `COc1ccc2c(c1)c(=O)c(C(=O)c1ccccc1)cn2Cc1ccc(C)cc1`: the call was inactive.

As to `COc1ccc(C(=O)NC2CCN(C(=S)NCCc3ccccc3)CC2)cc1`, the outcome was inactive.

On to `CN(C(=O)c1cc2ccccc2oc1=O)C1(C)CCS(=O)(=O)C1` (stereo not given), for which the result was inactive.

`COC(=O)C1=C(C)Nc2c(c(=O)n(C)c(=O)n2C)C1c1cccnc1` (stereo not given): the call was inactive.

As for `COc1ccc(C/C(C)=N/NS(=O)(=O)c2ccc(Br)cc2)cc1`, the compound was called inactive.

As to `CSc1ccccc1C(=O)NCc1ccccc1`, the outcome was inactive.

With `CN(c1ccc(C(=O)N2CCCCC2)cc1)S(=O)(=O)c1ccccc1`, the compound was called inactive.

`Cn1c(SCC(=O)N2CCCC2)nnc1-c1ccc(S(=O)(=O)N2CCCC2)cc1`: the call was inactive.

For `CCN(Cc1ccncc1)Cc1c(O)ccc2cc(Br)ccc12`, the outcome was inactive.

Consider `O=C(CCS(=O)(=O)c1cccc2nonc12)Nc1cccc2c1CCCC2`, for which the outcome was inactive.

In the case of `COc1ccc(OC)c(-n2nnnc2SCC(=O)Nc2ccccc2N2CCOCC2)c1`, the result was inactive.

In the case of `COc1ccc(C(=O)CSc2nnnn2Cc2ccccc2)cc1`, the call was inactive.

For the compound `COc1ccc(CCNC2=CC(=O)N(c3ccc(F)cc3)C2=O)cc1`, the call was inactive.

Consider `COc1cc(NC(=O)c2cc3nc(-c4ccccc4)cc(-c4ccccc4)n3n2)cc(OC)c1OC`, for which the compound was classed as inactive.

On to `CN(C=O)CP(=O)(O)CN1CCCCC1`, for which the call was inactive.

For `CCOc1cc(S(=O)(=O)N(CC)CC)c(OCC)cc1-n1cnnn1`, the compound was classed as inactive.

Turning to `COc1ccc(N2C(=O)CS/C2=C\[N+](=O)[O-])cc1`, the compound was called inactive.

Consider `CC(C)(C)[C@H]1C=C(C(=O)N2CCN(Cc3ccc4c(c3)OCO4)CC2)O[C@@H](OCc2ccc(CO)cc2)C1`, for which the compound was classed as inactive.

Regarding `CC(=O)Nc1ccc(S(=O)(=O)N2CCCC2C(=O)O)cc1` (stereo not given), the result was inactive.

`CCOC(=O)/C(C#N)=C1/C(=O)N(Cc2ccccc2)c2ccccc21`: the compound was called inactive.

Turning to `CCCn1c(C(O)c2ccc(OC)cc2)nc2ccccc21` (stereo not given), the call was inactive.

As to `Cc1cc2cccc(C)c2nc1SCC(=O)NNC(=O)c1ccco1`, the outcome was inactive.

On to `O=C(COc1ccccc1C(=O)N/N=C\c1ccc(O)c(O)c1)N/N=C/c1ccc(O)c(O)c1`, for which the call was inactive.

Turning to `COC(=O)C1=C(C)NC(C)=C(C(=O)OC)C1C1CC=CCC1` (stereo not given), the call was inactive.

For the compound `COc1cc(/C=C2/C(=O)ON=C2C)ccc1OCc1cccc(F)c1`, the call was inactive.

For the compound `Cc1cc(NC(=O)c2c(F)cccc2Cl)no1`, the call was inactive.

Take `COc1ccc(-n2c(SCC(N)=O)nc3sc4c(c3c2=O)CCN(C)C4)cc1`: the compound was classed as inactive.

As for `O=C(/C=C/c1cccs1)c1ccc(NC(=O)c2ccccc2F)cc1`, the result was inactive.

For `C#CCn1c(-c2cccs2)nc2ccccc21`, the result was inactive.

For the compound `CCSc1nnc(NC(=O)CN2C(=O)C3CC=CCC3C2=O)s1` (stereo not given), the compound was called inactive.

Consider `COc1cc(S(=O)(=O)Nc2ccccc2C)ccc1NC(=O)c1ccncc1`, for which the call was inactive.
